Screening data (PubChem)
The entries come from a sample that favours hits as a whole.
PD-1 reversal – activators reversing PD-1 mediated T-cell inhibition, primary screen, luminescence, primary human CD4 T cells, PD-L1 beads. activation, % (no concentration beside the values). AID 2316, 2010. CellTiter-Glo 96 h. 29,000 tested, under 10 active; call rule not given here
NOMO-1 viab – NOMO-1 AML cell viability reduction, primary screen, STK33 inhibitor project, CellTiter-Glo luminescence | NOMO-1 AML viability, 72 h | inhibition, % (test concentration not listed) | hit rate 7.5% among 37,000; in the data active = inhibition above about 80%; inconclusive = no clear call, values can overlap the other calls
STK33 kin inh – STK33 kinase inhibitors, primary screen, biochemical, luminescence, ADP-Glo, MBP substrate | inhibition, % at 12.5 µM | hit rate 0.44% among 27,000 | Serine/threonine-protein kinase 33 (Homo sapiens), Q9BYT3; in the data active = inhibition above about 20%; inconclusive = no clear call, values can overlap the other calls
Target sequence (Q9BYT3 whole entry, looked up): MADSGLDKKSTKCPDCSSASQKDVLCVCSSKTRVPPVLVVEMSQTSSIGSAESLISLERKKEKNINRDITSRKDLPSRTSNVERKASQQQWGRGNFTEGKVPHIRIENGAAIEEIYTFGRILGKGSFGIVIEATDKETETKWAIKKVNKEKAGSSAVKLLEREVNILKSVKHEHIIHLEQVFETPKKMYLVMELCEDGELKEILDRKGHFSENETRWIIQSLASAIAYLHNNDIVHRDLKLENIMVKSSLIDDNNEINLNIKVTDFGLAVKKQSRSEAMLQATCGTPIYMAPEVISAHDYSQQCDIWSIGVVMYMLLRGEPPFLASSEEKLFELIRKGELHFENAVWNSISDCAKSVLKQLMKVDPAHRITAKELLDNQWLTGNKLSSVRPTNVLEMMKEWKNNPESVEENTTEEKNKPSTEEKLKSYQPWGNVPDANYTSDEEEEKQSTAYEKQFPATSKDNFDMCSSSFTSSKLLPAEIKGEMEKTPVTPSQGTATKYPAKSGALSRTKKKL
Large screens that a line does not name were inactive.

C[C@@H]1CN([C@@H](C)CO)C(=O)c2cc(NC(=O)NC3CCCCC3)ccc2O[C@@H]1CN(C)Cc1ccc(-c2ccccc2)cc1	NOMO-1 viab 116.6
CC(=O)OCOC(=O)CN(CC(=O)OCOC(C)=O)c1ccccc1OCCOc1ccccc1N(CC(=O)OCOC(C)=O)CC(=O)OCOC(C)=O	NOMO-1 viab 112.7 (no result: PD-1 reversal)
C[C@@H]1C[C@@H]2O[C@H]2/C=C/C=C\C(=O)Cc2c(Cl)c(O)cc(O)c2C(=O)O1	NOMO-1 viab 118
C=C1C(=O)O[C@@H]2CC=C(CCC(C)O)C(C)C[C@@H]12 (stereo not given in full)	NOMO-1 viab 121.1
COc1ccc(S(=O)(=O)N(C)C[C@H]2Oc3ccc(NC(=O)Nc4ccc(C(F)(F)F)cc4)cc3CC(=O)N([C@@H](C)CO)C[C@@H]2C)cc1	none
COc1ccc(S(=O)(=O)Nc2ccc3c(c2)CC(=O)N([C@@H](C)CO)C[C@H](C)[C@H](CN(C)Cc2ccccc2)O3)cc1	none
COc1ccc(NC(=O)Cc2nc(-c3ccc([N+](=O)[O-])cc3)cs2)cc1	none
C[C@H]1CN([C@@H](C)CO)C(=O)Cc2cc(NC(=O)Nc3ccc(F)cc3)ccc2O[C@H]1CN(C)Cc1ccccc1	none
C=C(C)C(=O)O[C@H]1[C@H]2C(=C)C(=O)O[C@@H]2C[C@@H](C)[C@@H]2O[C@@H]2C(=O)[C@](C)(O)[C@@H]1OC(=O)C(=C)C	NOMO-1 viab 119
C[C@H]1CN([C@@H](C)CO)C(=O)c2cccc(NC(=O)c3ccc(-c4nccs4)cc3)c2O[C@H]1CN(C)Cc1ccc(Cl)c(Cl)c1	NOMO-1 viab 102.3 (no result: PD-1 reversal, STK33 kin inh)
CC(C)[C@H](N)C(=O)N[C@@H](Cc1c[nH]c2ccccc12)C(=O)O	none (no result: PD-1 reversal)
O=C1CCC(c2cccs2)=NN1CO	none (no result: STK33 kin inh)
O=C(O)COc1cccc(NC(=O)c2ccc(-c3ccccc3)cc2)c1	none
C[C@@H]1CN([C@H](C)CO)C(=O)c2cccc(NS(=O)(=O)c3ccc(F)cc3)c2O[C@H]1CN(C)C(=O)Nc1ccc(F)cc1	none (no result: PD-1 reversal, STK33 kin inh)
FC(F)(F)c1ccc(Oc2ccc(Oc3ccc(C(F)(F)F)cn3)cc2)nc1	none (no result: STK33 kin inh)
C[C@H](CO)N1C[C@H](C)[C@@H](CN(C)Cc2ccc(C(=O)Nc3ccccc3N)cc2)Oc2c(NC(=O)C3CCOCC3)cccc2C1=O	none (no result: STK33 kin inh)
C[C@@H]1CN([C@@H](C)CO)C(=O)Cc2cc(NS(C)(=O)=O)ccc2O[C@@H]1CN(C)S(=O)(=O)c1ccccc1	none
C=C1C(=O)O[C@@H]2[C@H]3C(CO[C@@H]4O[C@H](CO)[C@@H](O)[C@H](O)[C@H]4O)=CC(=O)C3=C(C)CC[C@@H]12	none (no result: PD-1 reversal, NOMO-1 viab)
COc1ccc(CN(C)C[C@@H]2Oc3ccc(NC(=O)CCCCCC(=O)Nc4ccccc4N)cc3CC(=O)N([C@H](C)CO)C[C@H]2C)cc1	none (no result: STK33 kin inh)
COc1ccc(NC(=O)N(C)C[C@H]2Oc3ccc(NC(=O)Nc4ccccc4)cc3CC(=O)N([C@@H](C)CO)C[C@@H]2C)cc1	none
COc1ccc([Si](C)(C)[C@H]2[C@H](CCn3cc([C@H](O)c4ccccc4)nn3)O[C@@]3(C(=O)N(Cc4cccc(N5CCOC5=O)c4)c4ccccc43)[C@@H]2C)cc1	none (no result: PD-1 reversal, NOMO-1 viab)
CC(C)(C)OC(=O)CC[C@@]12N=C(c3ccc(OCCCO)cc3)O[C@@H]1c1ccccc1CN(C(=O)c1ccccc1)C2=O	none (no result: PD-1 reversal, NOMO-1 viab)
COc1ccc(S(=O)(=O)N(C)CC(=O)Nc2cc(Cl)ccc2OC)cc1C	none
C[C@H]1CN([C@@H](C)CO)C(=O)c2cccc(NS(=O)(=O)c3cccs3)c2O[C@H]1CN(C)Cc1ccc(C(F)(F)F)cc1	none (no result: STK33 kin inh)
C=C1C(=O)O[C@H]2C1CCC(C)=C1C(=O)C=C(C)[C@@]12O (stereo not given in full)	NOMO-1 viab 106
C[C@H]1CN([C@@H](C)CO)C(=O)Cc2cc(NC(=O)CCN3CCOCC3)ccc2O[C@H]1CN(C)C(=O)Nc1ccc2c(c1)OCO2	none
C[C@H]1CN([C@@H](C)CO)C(=O)Cc2cc(NC(=O)CCCCCC(=O)Nc3ccccc3N)ccc2O[C@@H]1CN(C)Cc1ccc(Cl)c(Cl)c1	NOMO-1 viab 92.1 (no result: STK33 kin inh)
Cc1ccc2cc3c(nc2c1)N(c1ccccc1)CC3	none (no result: STK33 kin inh)
COc1cccc(NC(=O)CSc2nncn2C)c1	none
COc1ccccc1NC(=O)CSCC#N	none
Cc1ccc(-n2c(=O)c3c4c(sc3n3c(SCC(=O)c5ccc(F)cc5)nnc23)CCCC4)cc1	NOMO-1 viab 96.0 (no result: PD-1 reversal)
C[C@H](CO)N1C[C@H](C)[C@H](CN(C)Cc2ccc(Cl)c(Cl)c2)Oc2c(NC(=O)C3CCCCC3)cccc2C1=O	NOMO-1 viab 92.2 (no result: STK33 kin inh)
C[C@@H]1CN([C@H](C)CO)C(=O)Cc2cc(NS(=O)(=O)c3ccccc3)ccc2O[C@@H]1CN(C)Cc1ccc(-c2ccccc2)cc1	NOMO-1 viab 104
C[C@H]1CN([C@@H](C)CO)C(=O)c2cccc(NS(=O)(=O)c3ccc(F)cc3)c2O[C@@H]1CN(C)Cc1ccc(Oc2ccccc2)cc1	none (no result: STK33 kin inh)
Cc1ccc(S(=O)(=O)Nc2ccc3c(c2)CC(=O)N([C@@H](C)CO)C[C@@H](C)[C@@H](CN(C)Cc2ccccc2)O3)cc1	none
C[C@@H]1CN([C@H](C)CO)C(=O)Cc2cc(NC(=O)Nc3ccc4c(c3)OCO4)ccc2O[C@H]1CN(C)S(=O)(=O)c1ccccc1	none
COc1ccc(NC(=O)Nc2cccc3c2O[C@@H](CN(C)Cc2ccc(C(=O)O)cc2)[C@H](C)CN([C@@H](C)CO)C3=O)cc1	none (no result: STK33 kin inh)
S=c1[nH]nc(CSCc2cccc3ccccc23)n1C1CCCCC1	none (no result: STK33 kin inh)
Cc1ccc(S(=O)(=O)N2CCC(C#N)C(=O)c3ccccc32)cc1 (stereo not given)	none (no result: STK33 kin inh)
C[C@@H]1CN([C@H](C)CO)C(=O)Cc2cc(NS(=O)(=O)c3ccc(F)cc3)ccc2O[C@@H]1CN(C)Cc1ccccc1	none
CC(NC(=O)/C=C/C(=O)O)C(=O)NC(C(=O)NC(Cc1c[nH]c2ccccc12)C(=O)O)C(C)c1c[nH]c2ccccc12 (stereo not given)	STK33 kin inh 149.5
CC(C)NC(=O)N(C)C[C@H]1Oc2c(NC(=O)c3cnccn3)cccc2C(=O)N([C@H](C)CO)C[C@H]1C	none (no result: STK33 kin inh)
C[C@H]1CN([C@@H](C)CO)C(=O)Cc2cc(NC(=O)Nc3ccc(F)cc3)ccc2O[C@@H]1CN(C)Cc1ccc(Oc2ccccc2)cc1	NOMO-1 viab 107 (no result: STK33 kin inh)
CCOC(=O)C1CCN(C(=O)Nc2ccc3snnc3c2)CC1	NOMO-1 viab 105.8
C[C@@H]1CCCCO[C@H](CN(C)Cc2ccc(Cl)c(Cl)c2)[C@@H](C)CN([C@H](C)CO)C(=O)c2cc(N(C)C)ccc2O1	NOMO-1 viab 86.7
CC1=CC2OC3[C@H](O)C[C@](C)([C@@]2(CO)CC1=O)[C@]31CO1 (stereo not given in full)	NOMO-1 viab 118.5
CC(=O)O[C@H]1C[C@@H](OC(C)=O)C(C)(C)C2C[C@@H](OC(C)=O)[C@]3(C)C([C@H](OC(C)=O)C[C@@]4(C)[C@H](c5ccoc5)OC(=O)[C@H]5O[C@]543)[C@]21C (stereo not given in full)	none (no result: PD-1 reversal)
